# Experimental data: ChEMBL document CHEMBL3988442, “University of Dundee, Small-Polar-MMV Screening Library” (2021)
# Out of some 48,000 compounds screened, about 13,000 (27%) showed an effect of 50% or more. The list shows a part of the results.
# System: Wolbachia pipientis
# Test: Anti-Wolbachia Cell-Based Screen
# Type: functional
# Parameters: scale not given: in the data most compounds retested in dose-response had high values
# Conditions: 5 µM
row,SMILES,Percent Effect [%]
1,COc1ccc(CN2Cc3cnn(C)c3C(COCC3CC3)C2)cc1 (stereo not drawn),13.17
2,Cc1csc(Nc2nccnc2C2CCCN2CC(N)=O)n1 (stereo not drawn),113.4
3,Cc1nc(CN2CCCN(CC(=O)Nc3ccncc3)CC2)no1,-12.37
4,Nc1cc(C(=O)N2CCC(Oc3cccc(C(F)(F)F)c3)CC2)ccn1,0.5907
5,COc1ccc(C2CCCCCN2Cc2nnc(C)o2)cc1 (stereo not drawn),-42.58
6,Cc1ccc2nc(C3CCCN3Cc3cccc(CCN)c3)[nH]c2c1 (stereo not drawn),-6.155
7,CN(C)C(=O)Cc1nc(CN2CCn3c(nnc3C3CC3)C2)cs1,2.901
8,N#Cc1cccc(S(=O)(=O)N(CC2CCC2)c2cn[nH]c2)c1,-4.525
9,Cc1cccc(-c2ccc(C(=O)NCCN(C)C3CC3)c(=O)[nH]2)c1,-2.901
10,O=C(Cc1ccsc1)N1CCn2cc(Cn3cncn3)nc2C1,4.087
11,COc1ccc(SC(C)C(=O)N2CCC(O)CC2)cc1 (stereo not drawn),1.982
12,Cc1noc(C)c1-c1nc(C2CCCN(C(=O)CN)C2)ccc1CO (stereo not drawn),107.5
13,Cc1csc(CN2CCC[C@]3(C[C@H](OCC4CC4)CO3)C2)n1,94.91
14,c1ccc(NCc2ccsc2)c(Cn2cncn2)c1,3.372
15,Cc1ccc(S(=O)(=O)N2CC[C@@H]3C[C@H](NC(=O)c4n[nH]cc4Cl)[C@@H]32)cc1,97.43
16,O=c1c2sccc2ncn1CC(O)CN1CCOCC1 (stereo not drawn),7.822
17,O=C1[C@@H]2CN(Cc3cc4ccccc4o3)C[C@]2(C(=O)O)CN1CC1CC1,-11.55
18,Cc1cc(C)n(C2CN(c3nc(-c4ccncc4)nc4c3CCC4)C2)n1,-1.448
19,Cc1cnc(NC(=O)N2CCC(N3CCCCC3=O)CC2)s1,0.5285
20,Cc1cccc(CC(=O)NS(=O)(=O)c2ccc(F)c(F)c2)c1,-13.3
21,CCS(=O)(=O)c1ncc(CN(C)Cc2ccccc2Cl)n1CCOC,6.102
22,COCC(O)CN1CCC(=O)N(Cc2ccccc2)Cc2ccccc21 (stereo not drawn),97.49
23,CC(C)(C)C(=O)N1CCC2(CNS(=O)(=O)c3cnccc3O2)C1 (stereo not drawn),153.5
24,CC(=O)N1CCCn2c(nc(CNS(=O)(=O)C3CC3)cc2=O)C1,-2.795

row,SMILES,Percent Effect [%]
1,CCOc1ncccc1NC(=O)NC1CCN(C(C)=O)CC1,106.2
2,Cc1ncccc1NC(=O)[C@@H]1CCO[C@@H]2CCN(c3ccccc3)C[C@@H]21.O=C(O)C(F)(F)F.O=C(O)C(F)(F)F,108.5
3,CCN1CCNC(=O)C12CCN(S(=O)(=O)c1ccccc1)CC2,-28.29
4,CCCC1(CO)CCCN(Cc2nccs2)C1 (stereo not drawn),-16.5
5,CN1CCOC(CNCc2nc(-c3ccoc3)no2)C1 (stereo not drawn),-1.201
6,COCC1Cn2nnc(-c3cnn(C)c3)c2CN1Cc1cccs1.O=C(O)C(F)(F)F (stereo not drawn),105.4
7,CS(=O)(=O)NC1CCCN(c2ccc(C#N)cn2)C1 (stereo not drawn),4.469
8,N#Cc1cccc(S(=O)(=O)N2CCCCC2CCN2CCCC2=O)c1 (stereo not drawn),2.931
9,Cc1ccc(C(C)N(C)Cc2nc3c(cnn3C)c(=O)[nH]2)cc1 (stereo not drawn),-5.253
10,Cn1cc(-c2ncnc3c2CCN(C(=O)N2CCOCC2)CC3)cn1,-0.924
11,CC(=O)NCCC(=O)NCC1(c2c(F)cccc2F)CCCC1,8.916
12,O=C1NCC2(CCCN(Cc3ccc(F)cc3)C2)Oc2ccccc21 (stereo not drawn),110.4
13,O=C(O)C(F)(F)F.O=C(c1ccnnc1)N1CCN2C[C@H](Oc3cccc(F)c3)C[C@H]2C1,-26.48
14,CN(CC(=O)NC(C)(C)C)Cc1cccc2c1OCCO2,-43.12
15,CCCc1noc(CN2CCC(C(=O)Nc3cnn(CC)c3)CC2)n1,112.1
16,COc1ccc(C(=O)N(Cc2cnn(C)c2)C(C)C)cc1OC(F)F,110.3
17,CC(C)c1nccn1CCn1cnc2ccsc2c1=O,2.985
18,Cc1cc(C)n(CCC(=O)N2CCCC(n3cncn3)C2)n1 (stereo not drawn),-3.067
19,NC(=O)C1CCCN1CCCc1ccc(C(F)(F)F)cc1 (stereo not drawn),-6.15
20,O=C(Nc1cccn(CC(F)(F)F)c1=O)c1ccncc1F,-0.2014
21,CC(C)NC(=O)N1CCN2C(=O)OC[C@H]2C1,-2.318
22,NC(=O)CC1CCN(C(=O)c2csc(-c3ccccc3F)n2)CC1,-1.67
23,CN(Cc1ccsc1)C(=O)c1ccc(F)c(NS(C)(=O)=O)c1,0
24,NCCc1nc(N(Cc2nccs2)C2CC2)c2ccccc2n1,3.563
